Assay results reported in PubChem BioAssay (NCI).
The panel holds about 83,000 compounds, 20% with a hit somewhere; the sample as a whole holds those more often.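 Each cell line was grown in a 96-well plate and treated with one concentration of compound for 48 hours. Values below 10 were considered active.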 Unmarked numbers belong to inactive results. Calls of active or inactive are those of the source.

Key:
Experiment in all cases: NCI-60 one-dose screen, 48 h (100 = growth as untreated, 0 = no growth, -100 = all killed)
Conditions in all cases: 10 µM unless noted
NCI-H23 lung = test system: NCI-H23 lung
NCI-H226 lung = test system: NCI-H226 lung
NCI-H322M lung = test system: NCI-H322M lung
HOP-62 NSCLC = test system: HOP-62 NSCLC
NCI-H460 lung = test system: NCI-H460 lung
NCI-H522 lung = test system: NCI-H522 lung
A549/ATCC NSCLC = test system: A549/ATCC NSCLC
786-0 renal = test system: 786-0 renal
COLO 205 colon = test system: COLO 205 colon
DU-145 prostate = test system: DU-145 prostate
K-562 leukemia = test system: K-562 leukemia
MALME-3M melanoma = test system: MALME-3M melanoma
MDA-MB-231 breast = test system: MDA-MB-231 breast
RXF 393 renal = test system: RXF 393 renal
SF-268 CNS = test system: SF-268 CNS
SF-295 CNS = test system: SF-295 CNS
SF-539 CNS = test system: SF-539 CNS
UACC-257 melanoma = test system: UACC-257 melanoma
M14 melanoma = test system: M14 melanoma

With `Cc1c2c(cc3c1[nH]c1ccccc13)C=NCC2` the growth (NCI-H23 lung) was 88.7%, the growth (NCI-H226 lung) was 93% and the growth (NCI-H322M lung) was 99.7%. It also gave a growth (HOP-62 NSCLC) of 96%, a growth (NCI-H460 lung) of 95.5% and a growth (NCI-H522 lung) of 75.1%. For the same compound, the growth (A549/ATCC NSCLC) was 91.5%, the growth (786-0 renal) was 80.8% and the growth (COLO 205 colon) was 78.2%. The growth (DU-145 prostate) was 94.9%, the growth (K-562 leukemia) was 62.3% and the growth (MALME-3M melanoma) was 103%. The growth (MDA-MB-231 breast) was 90.4%, the growth (RXF 393 renal) was 84.9% and the growth (SF-268 CNS) was 95.5%. For the same compound, the growth (SF-295 CNS) was 92.4%, the growth (SF-539 CNS) was 92.8% and the growth (UACC-257 melanoma) was 106%. The growth (M14 melanoma) was 91%.
With `COc1ccc(NC(=O)c2sc3c(=O)[nH]c(C(F)(F)F)nc3c2C)cc1` the growth (NCI-H23 lung) was 93.4%, the growth (NCI-H226 lung) was 97.7% and the growth (NCI-H322M lung) was 107%. For the same compound, the growth (HOP-62 NSCLC) was 107%, the growth (NCI-H460 lung) was 115% and the growth (NCI-H522 lung) was 79.5%. For the same compound, the growth (A549/ATCC NSCLC) was 95.2%, the growth (786-0 renal) was 103% and the growth (COLO 205 colon) was 114%. The growth (DU-145 prostate) was 118%, the growth (K-562 leukemia) was 102% and the growth (MALME-3M melanoma) was 102%. For the same compound, the growth (MDA-MB-231 breast) was 112%, the growth (RXF 393 renal) was 117% and the growth (SF-268 CNS) was 108%. The growth (SF-295 CNS) was 111%, the growth (SF-539 CNS) was 114% and the growth (UACC-257 melanoma) was 105%. It also gave a growth (M14 melanoma) of 116%.
`C[C@H](NC(=O)c1snnc1C1CC1)c1c(F)cccc1Cl` was tested, and the growth (NCI-H23 lung) was 97.3%, the growth (NCI-H226 lung) was 96.1% and the growth (NCI-H322M lung) was 123%. For the same compound, the growth (HOP-62 NSCLC) was 107%, the growth (NCI-H460 lung) was 110% and the growth (NCI-H522 lung) was 94.2%. It also gave a growth (A549/ATCC NSCLC) of 101%, a growth (786-0 renal) of 112% and a growth (COLO 205 colon) of 219%. It also gave a growth (DU-145 prostate) of 127%, a growth (K-562 leukemia) of 115% and a growth (MALME-3M melanoma) of 119%. For the same compound, the growth (MDA-MB-231 breast) was 105%, the growth (RXF 393 renal) was -22.6% (active) and the growth (SF-268 CNS) was 114%. The growth (SF-295 CNS) was 96.8%, the growth (SF-539 CNS) was 96.6% and the growth (UACC-257 melanoma) was 115%. For the same compound, the growth (M14 melanoma) was 116%.
With `COc1cc(C2CC(c3ccccc3)=NN2C=O)ccc1Oc1nc2c(c(=O)n(C)c(=O)n2C)n1C` (configuration not stated) the growth (NCI-H23 lung) was 79%, the growth (NCI-H226 lung) was 79% and the growth (NCI-H322M lung) was 55.4%. The growth (HOP-62 NSCLC) was 102%, the growth (NCI-H460 lung) was 91.3% and the growth (NCI-H522 lung) was 91.7%. The growth (A549/ATCC NSCLC) was 61.5%, the growth (786-0 renal) was 98.1% and the growth (COLO 205 colon) was 105%. The growth (DU-145 prostate) was 59%, the growth (K-562 leukemia) was 74.3% and the growth (MALME-3M melanoma) was 77.9%. For the same compound, the growth (MDA-MB-231 breast) was 71.9%, the growth (RXF 393 renal) was 90.9% and the growth (SF-268 CNS) was 56.3%. For the same compound, the growth (SF-295 CNS) was 62.2%, the growth (SF-539 CNS) was 117% and the growth (UACC-257 melanoma) was -27.3% (active). It also gave a growth (M14 melanoma) of 69.9%.
With `COc1ccc(C(=O)OC2C(OC3C(O)COC(O[C@H]4C[C@H]5[C@@H]6CC=C7C[C@@H](O)CC[C@]7(C)[C@H]6CC[C@]5(C)[C@H]4[C@H](C)C(=O)CCC(C)C)C3OC(C)=O)OCC(O)C2O)cc1` (some centres not stated) the growth (NCI-H23 lung) was 2.95% (active), the growth (NCI-H226 lung) was -14% (active) and the growth (NCI-H322M lung) was 36.9%. For the same compound, the growth (HOP-62 NSCLC) was -32.2% (active), the growth (NCI-H460 lung) was -20.3% (active) and the growth (NCI-H522 lung) was -65.7% (active). The growth (A549/ATCC NSCLC) was -14.3% (active), the growth (786-0 renal) was -41.2% (active) and the growth (COLO 205 colon) was -64.3% (active). The growth (DU-145 prostate) was 28.5%, the growth (K-562 leukemia) was -50.3% (active) and the growth (MALME-3M melanoma) was -12.7% (active). The growth (MDA-MB-231 breast) was 10.6%, the growth (RXF 393 renal) was -71.9% (active) and the growth (SF-268 CNS) was -12.6% (active). The growth (SF-295 CNS) was -64.5% (active), the growth (SF-539 CNS) was -69.8% (active) and the growth (UACC-257 melanoma) was -60.3% (active). For the same compound, the growth (M14 melanoma) was -69.3% (active).
`COC(=O)C(Br)(C(=O)OC)C(Br)C(Br)C(Br)c1ccccc1` (configuration not stated) was tested, and the growth (NCI-H23 lung) was 94.1%, the growth (NCI-H226 lung) was 91.8% and the growth (NCI-H322M lung) was 102%. The growth (HOP-62 NSCLC) was 120%, the growth (NCI-H460 lung) was 100% and the growth (NCI-H522 lung) was -84.5% (active). The growth (A549/ATCC NSCLC) was 97.9%, the growth (786-0 renal) was 86% and the growth (COLO 205 colon) was 30.1%. It also gave a growth (DU-145 prostate) of 89.3%, a growth (K-562 leukemia) of 19.9% and a growth (MALME-3M melanoma) of 47.5%. The growth (MDA-MB-231 breast) was 89%, the growth (RXF 393 renal) was -20.8% (active) and the growth (SF-268 CNS) was 101%. The growth (SF-295 CNS) was 114%, the growth (SF-539 CNS) was 26.6% and the growth (UACC-257 melanoma) was 56.4%. For the same compound, the growth (M14 melanoma) was 44.2%.
`O=c1c2cc(Br)cc(Br)c2nc(-c2ccc(Cl)cc2)n1/N=C\c1ccccc1F` gave a growth (NCI-H23 lung) of 62.9%, a growth (NCI-H226 lung) of 51.2% and a growth (NCI-H322M lung) of 52.5%. The growth (HOP-62 NSCLC) was 27.4%, the growth (NCI-H460 lung) was 39.1% and the growth (NCI-H522 lung) was 51.3%. For the same compound, the growth (A549/ATCC NSCLC) was 57.1%, the growth (786-0 renal) was -34% (active) and the growth (COLO 205 colon) was 66.3%. The growth (DU-145 prostate) was 96%, the growth (K-562 leukemia) was 72.1% and the growth (MALME-3M melanoma) was 90.4%. The growth (MDA-MB-231 breast) was 55.1%, the growth (RXF 393 renal) was 72.9% and the growth (SF-268 CNS) was 73.3%. For the same compound, the growth (SF-295 CNS) was 29.8%, the growth (SF-539 CNS) was 81.9% and the growth (UACC-257 melanoma) was 89.9%. It also gave a growth (M14 melanoma) of 81.8%.
`CCOC(=O)C1OC2(CCCC2)OC1C(=O)OCC` (configuration not stated) showed a growth (NCI-H23 lung) of 103%, a growth (NCI-H226 lung) of 97.1% and a growth (NCI-H322M lung) of 94.3%. The growth (HOP-62 NSCLC) was 103%, the growth (NCI-H460 lung) was 116% and the growth (NCI-H522 lung) was 90.5%. The growth (A549/ATCC NSCLC) was 102%, the growth (786-0 renal) was 100% and the growth (COLO 205 colon) was 111%. It also gave a growth (DU-145 prostate) of 125%, a growth (K-562 leukemia) of 112% and a growth (MALME-3M melanoma) of 107%. The growth (MDA-MB-231 breast) was 95.7%, the growth (RXF 393 renal) was 104% and the growth (SF-268 CNS) was 114%. The growth (SF-295 CNS) was 126%, the growth (SF-539 CNS) was 114% and the growth (UACC-257 melanoma) was 97.7%. It also gave a growth (M14 melanoma) of 105%.
